The structures appear in SMILES notation. Active and inactive are the calls of the source.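 The calls were made as follows, unless noted: active = compounds giving at least 50% inhibition in the cell-based MKP-3 phosphatase rescue imaging test; inactive = the rest.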

Assay [1] can be described thus: inhibitors of TNFa-induced NFkB p65 translocation, primary screen, imaging, HUVEC, MLSMR starter and 10KST1 sets (AID 438;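 active = inhibition above 20% together with a positive visual image hit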;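 also: compound added about 3h40 before a 20 min TNFalpha stimulation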;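 as to inhibition: signal is the nuclear over cytoplasmic p65 intensity ratio per well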). The following applies: HUVEC TNFa-induced p65 nuclear translocation; cell count: measured here: nuclei count (cytotoxicity indicator), at 2.08 µM; inhibition: at 2 µM, stronger effect = higher value, 0% TNFa-plus-vehicle, 100% no-TNFa wells.
Assay [2] can be described thus: reduction of polyQ htt aggregates in cells – imaging, exon1htt(103Q)mCFP cells, high-content imaging, primary screen (AID 483;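 active = visual image review flags a hit and inhibition of aggregation exceeds 20%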;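 also: compound exposure lasted 3 days before fixation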;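 as to nuclei count: percent of the per-plate median nuclei count of sample wells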). The following applies: exon1htt(103Q)mCFP cell line, aggregate imaging, at 2 µM; inhibition of aggregation: stronger effect = higher value; nuclei count: measured here: cell count, toxicity.
A short description of assay [3]: endothelial E-selectin expression blockers – imaging, HUVEC, immunofluorescence, MLSMR starter and 10KST1 sets, primary screen (AID 487;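 active = visually confirmed hit in the image check and inhibition above 20%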;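 as to inhibition: signal is fraction of cell area covered by stained E-selectin grains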;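 as to nuclei count: 100% = median nuclei count of all wells on the same plate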). The following applies: HUVEC TNFalpha-induced E-selectin immunofluorescence imaging, at 2 µM; inhibition: stronger effect = higher value; nuclei count: measured here: cell number, toxicity.
A short description of assay [4]: Primary imaging screen for DUSP6 inhibitors that restore phospho-Erk in transfected HeLa cells, chemical complementation (AID 609).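 As to inhibition: phospho-Erk level distribution per well compared with pooled transfected vehicle control wells.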 The following applies: HeLa MKP-3 transfected, phospho-Erk imaging KS statistic, at 10 µM, cells stimulated with TPA for 15 min.
Assay [5] deals with Dual specificity protein phosphatase 6 (Homo sapiens) (UniProt Q16828). Described as above. The following applies: HeLa MKP-3 transfected, phospho-Erk imaging KS statistic; at 10 µM; stronger effect = higher value; cells stimulated with TPA for 15 min.
In assay [6] the target is Voltage-gated potassium channel subunit beta-2 (Rattus norvegicus) (UniProt P62483). Kind of assay: inhibitors of rat Kvbeta2 reductase activity – biochemical, NADPH fluorescence, primary screen (AID 622;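 active = fluorescence slope higher than the sample average by over 3 SD, cut at about -0.22 in these data, passing the limit was not always enough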;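 also: slope of raw intensity against log time taken from 70 to 1610 s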). The following applies: recombinant KvBeta, 4-cyanobenzaldehyde reduction, at 10 µM, stronger effect = higher value.
Assay [7] shares this target. Kind of assay: enhancers of rat Kvbeta2 NADPH turnover – biochemical, NADPH fluorescence, primary screen (AID 623;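 active = NADPH fluorescence slope more negative than the mean of all samples by about 3 SD, 99.7% confidence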;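 also: fluorescence intensity change per second fitted from 20 to 320 s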). The following applies: Recombinant KvBeta, NADPH fluorescence decrease slope, 10 min; at 10 µM; stronger effect = lower value.
Assay [8] deals with Alpha-2C adrenergic receptor (Homo sapiens) (UniProt P18825). Description: compounds altering alpha2C-coupled GIRK flux – cell-based, HEK293 alpha2C/GIRK1/2, thallium flux, primary screen (AID 624;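 active = fluorescence slope after compound addition differing from the mean of all screened samples at 99.7% confidence, in either direction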;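 also: slope of fluorescence ratio to pre-addition baseline per second over 15 to 24 s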). The following applies: thallium flux BTC fluorescence, at 10 µM, actives lie on both sides.
For assay [9], the target named is Muscarinic acetylcholine receptor M4 (Homo sapiens) (UniProt P08173). Kind of assay: M4-linked GIRK flux change, two-sided – cell-based, HEK293 M4/GIRK, thallium flux, BTC-AM, M4 allosteric agonist project, primary screen (AID 625;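 active = fluorescence slope after compound addition differing from the mean of all tested samples at 99.7% confidence, mostly higher but some lower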;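 also: thallium influx through GIRK channels coupled to M4 in HEK293 cells with BTC-AM dye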). The following applies: at 10 µM, actives lie on both sides.
Assay [10] can be described thus: inhibitors of larval lipid processing in zebrafish, primary screen, whole organism, PED6 fluorescence, gall bladder and intestine (AID 686;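 active = a full or partial loss of lipid-probe fluorescence in the fish gall bladder, intestine or both, judged by eye; inactive = no fluorescence loss, or compound toxic to the fish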;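 also: larvae 5 to 7 days old with five fish per well; signal comes from phospholipase A2 cleavage of quenched PED6 carried via bile; overnight exposure to compound and PED6 before scoring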). The following applies: Zebrafish larvae PED6 lipid processing, fluorescence scoring; screened at 20 µM (by protocol).
Assay [11] in a line: loss of swimming-algae plug formation – whole organism, Chlamydomonas reinhardtii, WT vs cilia-less mutant, absorbance, 96-well, primary screen (AID 463189;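 active = inhibition at or above 50% relative to wild type and mutant plate controls; inactive = inhibition below 50%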;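 also: 0% = wild type cc124 cells in DMSO and 100% = ciliumless bld1 mutant cells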). The following applies: Chlamydomonas reinhardtii gravitaxis, OD600 absorbance, 2 days; at 10 µM; stronger effect = higher value.
Assay [12] is described as follows: blockers of RIG-like receptor reporter activation – cell-based, Sendai virus stimulus, luciferase, 10K MLSCN set, TLR/RLR signaling modifier project, primary screen (AID 602276;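 active = inhibition at or above 50% at 10 µM; inactive = inhibition below 50%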;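 also: firefly luciferase from ISG56 promoter only with Renilla not read in this screen; 0% = Sendai virus plus DMSO and 100% = medium plus DMSO without virus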). The following applies: HEK293 RL24 IRF3 luciferase reporter, at 10 µM, stronger effect = higher value. A general note: A reporter such as luciferase makes a cellular process visible.
Assay [13] is described as follows: TLR3 IRF3 reporter activation blockers – cell-based, poly I:C stimulus, luciferase, 10K MLSCN set, primary screen (AID 602277;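 active = inhibition of the reporter signal at or above 50%; inactive = inhibition below 50%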). The following applies: HEK293-TLR3 RL24 IRF3 luciferase reporter, at 10 µM, stronger effect = higher value.
Where [14] appears, read: measured here: cell density z-score.
The mark [15] stands for this setting: measured here: nuclear c-Myc green intensity z-score.
The mark [16] stands for this setting: measured here: nuclear pErk red intensity z-score, stronger effect = higher value.

Dual specificity protein phosphatase 6 (Homo sapiens), sequence (Q16828 whole entry, looked up): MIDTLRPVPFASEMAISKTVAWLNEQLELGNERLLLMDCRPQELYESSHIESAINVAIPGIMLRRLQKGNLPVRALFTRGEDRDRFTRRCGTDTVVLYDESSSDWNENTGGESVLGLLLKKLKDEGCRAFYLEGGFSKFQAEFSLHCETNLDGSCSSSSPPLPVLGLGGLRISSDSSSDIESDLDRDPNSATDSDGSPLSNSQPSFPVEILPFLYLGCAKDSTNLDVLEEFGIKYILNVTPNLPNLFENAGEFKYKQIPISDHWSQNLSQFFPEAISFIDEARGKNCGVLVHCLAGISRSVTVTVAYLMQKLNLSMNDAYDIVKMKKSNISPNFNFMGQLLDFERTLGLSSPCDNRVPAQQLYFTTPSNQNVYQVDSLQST
Voltage-gated potassium channel subunit beta-2 (Rattus norvegicus), sequence (P62483 whole entry, looked up): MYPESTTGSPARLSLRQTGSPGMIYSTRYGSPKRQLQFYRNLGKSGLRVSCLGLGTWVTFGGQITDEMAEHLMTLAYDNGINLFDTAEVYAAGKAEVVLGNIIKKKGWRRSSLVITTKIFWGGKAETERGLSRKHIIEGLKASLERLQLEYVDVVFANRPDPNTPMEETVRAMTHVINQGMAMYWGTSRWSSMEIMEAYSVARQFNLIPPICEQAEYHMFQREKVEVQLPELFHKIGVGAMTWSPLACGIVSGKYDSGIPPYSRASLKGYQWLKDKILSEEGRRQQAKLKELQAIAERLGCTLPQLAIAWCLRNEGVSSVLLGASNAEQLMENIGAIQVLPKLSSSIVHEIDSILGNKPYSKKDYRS
Alpha-2C adrenergic receptor (Homo sapiens), sequence (P18825 whole entry, looked up): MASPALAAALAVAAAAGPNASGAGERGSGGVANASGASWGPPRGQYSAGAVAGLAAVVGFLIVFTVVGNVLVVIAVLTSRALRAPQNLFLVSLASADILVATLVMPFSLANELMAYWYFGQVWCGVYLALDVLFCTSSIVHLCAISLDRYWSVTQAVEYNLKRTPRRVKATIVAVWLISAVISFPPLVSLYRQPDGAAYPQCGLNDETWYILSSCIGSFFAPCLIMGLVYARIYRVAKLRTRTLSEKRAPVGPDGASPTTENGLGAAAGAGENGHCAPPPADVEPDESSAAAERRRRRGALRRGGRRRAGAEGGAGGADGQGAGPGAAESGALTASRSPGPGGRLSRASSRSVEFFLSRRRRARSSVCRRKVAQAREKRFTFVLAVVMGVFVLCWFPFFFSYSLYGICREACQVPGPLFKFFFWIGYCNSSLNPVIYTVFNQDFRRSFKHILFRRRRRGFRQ
Muscarinic acetylcholine receptor M4 (Homo sapiens), sequence (P08173 whole entry, looked up): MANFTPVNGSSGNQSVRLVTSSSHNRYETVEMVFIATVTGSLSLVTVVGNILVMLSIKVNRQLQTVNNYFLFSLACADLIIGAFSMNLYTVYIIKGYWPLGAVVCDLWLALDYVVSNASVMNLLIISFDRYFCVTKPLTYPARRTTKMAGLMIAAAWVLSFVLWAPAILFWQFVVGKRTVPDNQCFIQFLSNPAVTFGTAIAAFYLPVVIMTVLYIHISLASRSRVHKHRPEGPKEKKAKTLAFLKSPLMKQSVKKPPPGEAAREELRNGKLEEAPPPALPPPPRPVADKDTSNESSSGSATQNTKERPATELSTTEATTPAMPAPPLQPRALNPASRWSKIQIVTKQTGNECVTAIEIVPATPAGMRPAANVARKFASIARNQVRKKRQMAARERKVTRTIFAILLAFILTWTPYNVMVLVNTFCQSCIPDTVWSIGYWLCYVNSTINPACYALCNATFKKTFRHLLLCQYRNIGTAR

`COCCNC(=O)c1c(N)n(CCC2=CCCCC2)c2nc3ccccc3nc12`: in assay [1], the cell count was found to be 661. Further, the inhibition in [1] is -11.4% (inactive); in [3], -22.2% (inactive); in assay [5], 20.2% (inactive); in [11], 25.3% (inactive); in assay [12], 6.4% (inactive); in assay [13] it was 8.21% (inactive). The inhibition of aggregation in assay [2] is -0.5% (inactive). Moreover, the figures for the nuclei count in assay [2] and in assay [3] were 101% and 149%, respectively. For the same molecule, the z-score in assay [4] (setting [14]) is 1.39; in assay [4] (setting [15]), -1.83; in assay [4] (setting [16]) it was -0.195. Further, the values for the fluorescence slope in [6] and in assay [9] were -0.0792 (inactive) and 0.00724 (inactive), respectively. Also, in [7], the NADPH fluorescence slope was -5.5e-06 (inactive). Also, the slope in assay [8] is 0.00496 (inactive). In addition, the molecule was called inactive in assay [10].

As for `CCN(CC)CCN1C(=O)C(O)=C(C(=O)c2cccs2)C1c1ccccn1` (stereo not given), in [1], the cell count worked out at 503. For the same molecule, the inhibition in assay [1] was 1.8% (inactive); in [3], -7.4% (inactive); in assay [5], -0.608% (inactive); in assay [11], -9.88% (inactive); in [12] it was 4.53% (inactive); in assay [13], 12% (inactive). In addition, in [2], the inhibition of aggregation was -4.1% (inactive). The nuclei count in [2] turned out to be 102%; in assay [3], 120%. Besides, the figures for the z-score in assay [4] (setting [14]), in assay [4] (setting [15]) and in assay [4] (setting [16]) were -0.956, 0.653 and -1.67, respectively. The fluorescence slope in [6] is -0.468 (inactive); in assay [9], 0.0052 (inactive). For the same molecule, the NADPH fluorescence slope in assay [7] was -0.000108 (inactive). Further, the slope in assay [8] was 0.00594 (inactive). Further, in assay [10], the result was inactive.

With `CCCN(CCC)C(=O)CC(c1ccc(F)cc1)c1ccco1` (stereo not given), the cell count in assay [1] was found to be 558. In addition, the inhibition is -1.8% (inactive) in assay [1]; -37.9% (inactive) in [3]; 11.9% (inactive) in [5]; 27.9% (inactive) in assay [11]; 19.1% (inactive) in assay [12]; 23% (inactive) in assay [13]. In assay [2], the inhibition of aggregation was 24.6% (inactive). Also, the nuclei count in assay [2] was determined as 92.6%; in assay [3], 108%. Moreover, the figures for the z-score in [4] (setting [14]), in assay [4] (setting [15]) and in [4] (setting [16]) were 0.533, -0.963 and -0.846, respectively. In addition, the fluorescence slope in assay [6] was -0.467 (inactive); in assay [9], 0.00507 (inactive). In assay [7], the NADPH fluorescence slope was -2.2e-05 (inactive). In addition, the slope in assay [8] is 0.0041 (inactive). For the same molecule, the molecule was classed as inactive in [10].

For the molecule `CCOC(=O)CSC1=C(C#N)C(c2ccc(C)cc2)C(C(=O)OC)C(=O)N1` (stereo not given), in assay [1], the cell count amounted to 643. Moreover, the inhibition was 4.3% (inactive) in assay [1]; -39.2% (inactive) in assay [3]; 2.92% (inactive) in [5]; 6.69% (inactive) in assay [11]; -15.1% (inactive) in assay [12]; -12.7% (inactive) in assay [13]. Besides, in assay [2], the inhibition of aggregation is -1.7% (inactive). Besides, the nuclei count in assay [2] is 81.9%; in assay [3], 133%. Besides, the z-score in assay [4] (setting [14]) is 0.598; in assay [4] (setting [15]), 0.472; in assay [4] (setting [16]) it was -0.921. Besides, the values for the fluorescence slope in assay [6] and in assay [9] were -0.474 (inactive) and 0.00679 (inactive), respectively. Also, the NADPH fluorescence slope in [7] was -8.1e-06 (inactive). For the same molecule, in assay [8], the slope was 0.00434 (inactive). In addition, the result in assay [10] was inactive.

For the molecule `CCOC(=O)c1[nH]c2ccc(OC)cc2c1NC(=O)CCN1CCC(C)CC1`, the cell count in assay [1] amounted to 568. Besides, the inhibition in assay [1] is -0.3% (inactive); in assay [3], -54.8% (inactive); in assay [5], -8.59% (inactive); in assay [11], 29.3% (inactive); in [12] it was -0.0655% (inactive); in [13], 13.6% (inactive). Moreover, in [2], the inhibition of aggregation was 6.8% (inactive). Besides, the figures for the nuclei count in [2] and in assay [3] were 110% and 115%, respectively. Besides, the z-score in [4] (setting [14]) is 0.39; in assay [4] (setting [15]), -0.288; in [4] (setting [16]), -0.933. Further, the results for the fluorescence slope in assay [6] and in [9] were -0.339 (inactive) and 0.00353 (inactive), respectively. For the same molecule, the NADPH fluorescence slope in [7] is -3.9e-05 (inactive). Further, in [8], the slope was 0.00576 (inactive). Also, the molecule was classed as inactive in assay [10].

For orientation: inhibition means the relative decrease from the control value, in per cent.
